# This is a sample that favours compounds with a hit; in the whole collection about 4.7% have one here.
# TRHR agonist = agonists of human TRH receptor; activation, % at 2 µM; TRHR cells, calcium flux fluo-8, FDSS agonist mode; actives 0.18% (n = 360,000); P34981; AID 493084; also: 0% is about no effect
#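 Steps: seed TRHR cells overnight; add fluo-8 no-wash Ca dye, RT 30 min–1.5 h; record 10 s baseline; pin-transfer compounds; monitor fluorescence 1 cycle/s for the agonist window. Calcium increases flag candidate agonists.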
# D1 antag = antagonists of human D1 dopamine receptor | P21728 | HEK293 TREx D1 cells, calcium flux, dopamine EC80; hits give low values | activity change, negative = inhibition, % at 10 µM | actives 3.2% (n = 360,000) | AID 504652; in the data active = activity change below about -30%; also: % is scaled to controls: 0 for no effect and ±100 for the full control effect
# Target sequence (P21728 whole entry, looked up): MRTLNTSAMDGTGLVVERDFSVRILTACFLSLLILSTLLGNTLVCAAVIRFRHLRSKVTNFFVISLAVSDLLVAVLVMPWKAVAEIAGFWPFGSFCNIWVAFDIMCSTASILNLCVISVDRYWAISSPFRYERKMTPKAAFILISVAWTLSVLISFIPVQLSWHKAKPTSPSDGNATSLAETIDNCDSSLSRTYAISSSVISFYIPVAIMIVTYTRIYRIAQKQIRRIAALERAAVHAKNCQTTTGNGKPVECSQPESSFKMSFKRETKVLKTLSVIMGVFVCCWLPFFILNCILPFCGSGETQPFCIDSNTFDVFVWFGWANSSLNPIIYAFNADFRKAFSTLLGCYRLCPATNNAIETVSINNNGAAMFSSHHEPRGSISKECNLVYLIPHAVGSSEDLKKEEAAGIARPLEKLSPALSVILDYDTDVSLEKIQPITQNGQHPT
#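 HEK293 T-REx cells expressing inducible, force-coupled D1 receptor; no-wash Ca dye, 30–90 min RT. Cmpd → 180 s read at 1 Hz → EC80 DA → 180 s read.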
# D1 agonist = human D1 receptor agonism; P21728; HEK293 T-REx D1 cells, calcium flux, agonist mode; activation, % at 2 µM; actives 1% (n = 360,000); AID 504660; also: 0% is about no effect
#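 Agonism was scored from calcium flux recorded over 180 s (1 read/s) after pintool compound addition, following a 10-cycle baseline. Cells were inducible force-coupled HEK293 TREx D1, plated overnight at 30 C and loaded with no-wash calcium dye.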
# D1 potentiator = enhances dopamine response at the human D1 receptor. P21728. HEK293 TREx D1 cells, calcium flux, dopamine EC20 potentiation. potentiation, % at 10 µM. actives 0.036% (n = 360,000). AID 504651; in the data active = potentiation above about 30%; also: 0% is about no effect
# TRHR enhancer = TRH receptor (human) allosteric enhancement; P34981; TRHR cells, fluo-8 calcium fluorescence, EC20 TRH enhancement; enhancement, % at 2 µM; actives 0.66% (n = 360,000); AID 493056; in the data active = enhancement above about 30%; also: 0% is about no effect
#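 TRHR-expressing cells loaded with fluo-8 calcium dye were read kinetically (ex 480/em 530) during compound addition, then stimulated with an EC20 of TRH (10 nM final). Enhancement of the Gq-mediated intracellular calcium response was scored.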
# The depositor's hits bear a star; . = no result shown; ! = a repeat was not active. Rule as the data show it, unless noted: active = activation above about 30%; inactive = the rest.
SMILES,TRHR agonist,D1 antag,D1 agonist,D1 potentiator,TRHR enhancer
CC(C)(C)NC(=O)c1cccc(NC(=O)CSc2ccc(Cl)cc2)c1,0,-59*,10,-11,-5
CC1CCCCN1CCNC(=O)c1ccc2c(=O)n(CCc3ccccc3)c(=O)[nH]c2c1 (stereo not given),1,.,1,-4,3
O=C(CC1Nc2ccccc2NC1=O)Nc1cc(Cl)cc(Cl)c1 (stereo not given),0,0,0,3,7
Cc1ccc(Cl)cc1Nc1sc(C(=O)c2ccccc2)c(N)c1S(=O)(=O)c1ccccc1,6,-51*,54*,3,-10
CCOC(=O)C1CCN(C(=O)CCn2c(=O)[nH]c3ccsc3c2=O)CC1,0,-37*,2,-7,3
COc1ccc(CNc2nc3c(-c4ccc(C)cc4)nnn3c3ccccc23)cc1,0,-34*,4,1,44*
COC(=O)c1ccccc1NC(=O)Cn1cnc2c(cnn2-c2ccccc2)c1=O,0,-2,1,6,-7
O=C(NCCc1cccs1)C1CC(c2cccc(F)c2)=NO1 (stereo not given),-2,-7,40*,-6,-3
Cc1cc(C)cc(-n2c(C)cc(/C=N/NC(=O)CSc3ncccn3)c2C)c1,0,14,44*,7,-1
COC(=O)c1cccc(CN2C(=O)SC(Nc3ccc(Cl)cc3)C2=O)c1 (stereo not given),1,-32*,1,-6,1
CCc1ccc(C(=O)Cn2ncc(Cl)c(Cl)c2=O)cc1,-1,-31*,0,-3,1
CCOc1ccc(NS(=O)(=O)c2cccc(C(=O)N(C)Cc3ccco3)c2)cc1,-1,-7,6,-6,-10
CC(C)c1ccc(N2C(=O)CC(Sc3ncccn3)C2=O)cc1 (stereo not given),0,-21,2,-8,5
Cc1c(C)n(Cc2ccc(F)cc2)c2ccc(C(=O)NCc3ccco3)cc12,0,-75*,6,-8,-6
Cn1c(=O)c2c(SCC(=O)N3CCc4ccccc43)nc(-c3ccccc3Cl)nc2n(C)c1=O,1,5,1,-1,2
CCC(C)Sc1ccc([C@H]2N[C@@](Cc3ccccc3)(C(=O)OC)[C@H]3C(=O)N(CC)C(=O)[C@@H]23)cc1 (stereo not given in full),1,1,6,3,-4
CCOc1ccccc1-c1nc(CN(Cc2cnn(C)c2)C(C)C)c(C)o1,0,-3,2,-4,4
O=C(CCN1C(=O)c2ccc(Br)cc2C1=O)NC1CCCCC1,0,-15,8,-1,7
CCOc1ccccc1NC(=O)CCc1c(C)nc2cc(-c3ccccc3)nn2c1C,0,13,4,-2,1
COc1ccccc1Nc1nc(-c2ccc(F)cc2)c2c(n1)-c1ccccc1OC2,0,10,3,-5,21
COc1ccc(CCCc2nnc(SCC(=O)Nc3cc(F)ccc3C)o2)cc1,0,-8,13,-3,-1
CCOC(=O)CC1COc2ccccc2N1C(=O)c1cccc([N+](=O)[O-])c1 (stereo not given),0,4,2,7,31*
COc1cc(SC)ccc1C(=O)OCC(=O)NC1CCCC1,1,-11,2,-8,-2
CCOc1ccc(CC(=O)C2C(=O)CCCC2=O)cc1OCC,0,-42*,5,-3,-5
COc1ccc(-n2c(=O)c3c4c(sc3n3c(SC(C)C)nnc23)COC(C(C)C)C4)cc1 (stereo not given),0,2,-1,-2,-3
SMILES,TRHR agonist,D1 antag,D1 agonist,D1 potentiator,TRHR enhancer
Cc1nc2ccc(NC(=O)c3ccc(S(=O)(=O)N(C)c4ccccc4)cc3)cc2s1,1,-35*,9,-4,0
COc1ccc(OC)c(NC(=O)NCCN2CCN(c3ccccc3)CC2)c1,0,-54*,9,-7,3
COc1cc(NC(=O)c2cccc3c2C(=O)N(C2CCCCC2)C3)cc(OC)c1OC,-1,-78*!,-1,1,5
CC(C)CC(=O)Nc1cccc(C(C)O)c1 (stereo not given),0,-31*,2,-3,0
CCOCCCNC(=O)c1cn(C)c2ccc(S(=O)(=O)N3CCCC3)cc2c1=O,0,10,4,-3,-3
Cc1cc2c(s1)c1cnn(Cc3ccc(-c4ccccc4)cc3)c(=O)c1n2C,0,1,3,-4,1
O=C(Cn1ncc2c(=O)oc3ccccc3c21)NCCCN1CCCC1=O,0,4,1,2,-6
O=C1S/C(=C\c2ccc(N3CCOCC3)o2)C(=O)N1Cc1c(F)cccc1Cl,27,27,62*,-14,-6
O=c1c2c([N+](=O)[O-])cc([N+](=O)[O-])cc2sn1Cc1ccccc1,1,-29,51*,-5,6
CCOc1ccc(Br)cc1S(=O)(=O)NC1CCCC1,0,8,0,-5,1
CN(CCOc1ccccc1)C(=O)C1CCC(=O)N(CCN2CCOCC2)C1 (stereo not given),2,14,-1,-6,20
CCc1ccc(NC(=O)N2CC=C(c3c[nH]c4ccccc34)CC2)cc1,0,-19,3,2,11
Cc1c(C(=O)NCc2ccccc2CN2CCCC2)oc2ccc(F)cc12,0,-32*,6,.,1
CC(C)(C)c1ccc(C(=O)N2CCN(C(=O)c3ccco3)CC2)cc1,1,-30*,5,-3,-3
COc1ccccc1CNS(=O)(=O)c1cccs1,0,1,1,4,4
CCOC(=O)C1CCCN(C(=O)c2cc(-c3ccc(F)cc3)nc3ccccc23)C1 (stereo not given),-1,1,2,-6,-7
CC(C)(C)OC(=O)NCCCCCNC(=O)c1[nH]cnc1C(=O)Nc1ccon1,-1,.,0,-2,-1
Cc1ccc(OCC(=O)NCC(=O)OCc2cc(=O)n3nc(C)sc3n2)cc1,0,0,1,-4,6
Cc1ccc2c(c1)cc(C(=O)NCc1ccccc1C)n2C,0,10,-3,0,0
Cc1ccc(SCC(=O)Nc2ccc(N3CCN(C)CC3)c(F)c2)cc1,1,-59*,4,-12,9
COc1cc2nc(NCc3ccccc3)n3nc(-c4ccccc4)nc3c2cc1OC,0,-4,1,-4,-4
CCO[C@@H]1OC(C(N)=O)=C[C@H](c2ccc3c(c2)OCO3)[C@H]1CCCO,0,-34*,-5,3,4
CCOC(=O)c1c(NC(=O)CC)sc2c1CCN(Cc1ccccc1)C2,7,1,17,-14,4

# Compound activity (PubChem)
